Compound activity as filed in PubChem.
Sampled rows, rich in hits. Any-hit rate of the full collection: about 21%.
ClpP mod: qHTS Assay for Activators of ClpP; ATP-dependent Clp protease proteolytic subunit (Bacillus subtilis (strain 168)), P80244; purified B. subtilis ClpP, FRET peptide cleavage, 20 min; Potency, µM (doses to about 57.5 µM); 1.9% of 340,000 active; active = well fitted falling curve with a large enough effect; inconclusive = small, poorly fitted or top-dose-only effect; inactive = no such curve, though single readings can be large or run the other way; also: the source files actives as falling curves though it sought activators and does not explain the sign; nearly all actives have a fitted effect of over 65% in size
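Buffer: 100 mM Tris/HCl pH8, 100 mM KCl, 0.05% low protease BSA, 2.5% glycerol, 0.01% Tween-20. ClpP 10 microg/mL final; 20 min RT; delta FRET normalized to ADEP and DMSO controls.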
TDP1 cell noCPT: qHTS for Inhibitors of human tyrosyl-DNA phosphodiesterase 1 (TDP1): qHTS in cells in absence of CPT. 15% of 420,000 active. DT40 Tdp1-/- hTDP1 cells, no CPT, ATP luminescence, 48 h. Potency, µM (doses to about 46.2 µM), hits mostly inhibitors; also: nearly all actives have a fitted effect of over 55% in size
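Stably hTDP1-transfected Tdp1-null chicken DT40 cells were treated with library compounds minus camptothecin and grown for at least 48 hr at 37 °C, after which cellular ATP was quantified by luminescence.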
IL-1B inflam inh: inhibitors of inflammasome signaling (IL-1 beta secretion) | THP-1 LPS/ATP IL-1B secretion, AlphaLISA, 16 h; active compounds read low | activity change, % at 57.5 µM | 4.7% of 360,000 active; in the data active = activity change below about -50%; inconclusive = mostly about -30% to -49%
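Secreted IL-1B measured by AlphaLISA bead assay after 16 h compound exposure of THP-1 cells; compounds (final up to 57.5 uM) added 1 h before LPS (250 ng/mL) and ATP (1.25 mM) stimulation; lower signal means less secretion.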
D3 antag: D3 dopamine receptor (human) antagonism. max response, negative = inhibition, %. 2.5% of 360,000 active. P35462. D3R cells, DiscoveRx beta-arrestin luminescence, antagonist mode; active compounds read low; in the data active = max response below about -50%; inconclusive = no clear call, values can overlap the other calls
Target sequence (P35462 whole entry, looked up): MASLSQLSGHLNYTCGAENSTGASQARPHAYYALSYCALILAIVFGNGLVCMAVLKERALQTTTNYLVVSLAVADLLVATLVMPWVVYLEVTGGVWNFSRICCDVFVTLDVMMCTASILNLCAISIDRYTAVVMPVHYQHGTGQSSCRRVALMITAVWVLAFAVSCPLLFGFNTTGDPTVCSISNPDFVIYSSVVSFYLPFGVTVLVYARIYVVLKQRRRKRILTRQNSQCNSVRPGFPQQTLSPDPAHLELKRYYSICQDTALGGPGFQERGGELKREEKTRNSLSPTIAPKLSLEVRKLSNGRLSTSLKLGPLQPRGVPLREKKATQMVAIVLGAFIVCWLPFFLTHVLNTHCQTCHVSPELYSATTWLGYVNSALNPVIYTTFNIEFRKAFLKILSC
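Cells plated overnight at 1500 cells/well, then exposed to library compounds with dopamine controls for 90 minutes at 37 degrees C. DiscoveRx reagent added for 30–60 minutes at room temperature; luminescence read, quantitative HTS format.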
D3 ag: agonists of human D3 dopamine receptor | D3R DiscoveRx beta-arrestin cells, luminescence, 90 min | 0.58% of 410,000 active | max activation, % | AID 652048 | P35462; in the data active = max activation above about 30%
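Agonist mode: compounds and dopamine controls were applied to plated cells for 90 min at 37 degrees C after an overnight attachment at 1500 cells/well. Luminescent read-out followed 30 - 60 minutes at room temperature with DiscoveRx detection reagent.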
TDP1 cell CPT: DT40-hTDP1 cell growth loss with CPT; chicken DT40 Tdp1-/-;hTDP1 cells + 20 nM CPT, ATP luminescence, 48 h; Potency, µM (top dose mostly 46.2 µM), most hits filed as inhibitors; 12% of 420,000 active; also: nearly all actives have a fitted effect of over 55% in size
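Chicken DT40 Tdp1-/- cells complemented with human TDP1, 400 cells/well, exposed to compounds plus 20 nM camptothecin for at least 48 h at 37 C; viability read as ATP content by CellTiter-Glo luminescence.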
Numbers stand for hits. Unless noted, calls follow the shape of the dose curve; as a rule, active = well fitted inhibition curve with a large enough effect; inconclusive = small, poorly fitted or top-dose-only effect; inactive = flat fitted curve, though single readings scatter.

O=C(NC(=S)Nc1cccc(F)c1)c1cccc([N+](=O)[O-])c1 was read as ClpP mod inactive, TDP1 cell noCPT inactive, IL-1B inflam inh inactive, D3 antag -51, D3 ag inactive and TDP1 cell CPT inactive.
For NC(=O)COc1ccc(/C=N/NS(=O)(=O)c2ccccc2)cc1 the results were TDP1 cell noCPT inactive, IL-1B inflam inh inactive, D3 antag inactive, D3 ag inactive and TDP1 cell CPT inactive.
CC1CCN(C(=O)c2[nH]cnc2C(=O)NC2CCN(C(=O)OC(C)(C)C)CC2)CC1 was read as ClpP mod inactive, TDP1 cell noCPT inactive, IL-1B inflam inh inactive, D3 antag inactive, D3 ag inactive and TDP1 cell CPT inconclusive.
For Cc1ccc(NC(=O)NCc2ccc3c(c2)OCO3)cc1C the results were TDP1 cell noCPT inactive, IL-1B inflam inh -63, D3 antag inactive, D3 ag inactive and TDP1 cell CPT inactive.
Screening CC1(C(=O)Nc2ccc3[nH]ncc3c2)CCN1C(=O)C/C=C/c1ccccc1 (stereo unspecified) returned ClpP mod inactive, TDP1 cell noCPT 18.4µM, IL-1B inflam inh inactive, D3 antag inactive, D3 ag inactive and TDP1 cell CPT inconclusive.
Screening O=C(Nc1ccc(Cl)cc1C(=O)NCc1cccnc1)c1ccc(Cl)cc1Cl returned ClpP mod inactive, TDP1 cell noCPT 18µM, IL-1B inflam inh inactive, D3 antag inactive, D3 ag inactive and TDP1 cell CPT inconclusive.
Cc1cc(C(=O)N2CCN(c3cccc(Cl)c3)CC2)c(C)o1 was read as ClpP mod inactive, TDP1 cell noCPT 16µM, IL-1B inflam inh inactive, D3 antag inactive, D3 ag inactive and TDP1 cell CPT 18µM.
Cc1ccc(NC(=O)C2CCCN2S(=O)(=O)c2ccc3nc(-c4ccccc4)[nH]c3c2)cc1C (stereo unspecified) was read as ClpP mod inactive, TDP1 cell noCPT 23µM, D3 ag inactive and TDP1 cell CPT inconclusive.
For CC(C)(C)OC(=O)[C@H]1[C@H](c2ccc([N+](=O)[O-])cc2)C2(C(=O)c3ccccc3C2=O)C2c3ccccc3C=NN21 (stereo partly specified) the results were ClpP mod inactive, TDP1 cell noCPT 18µM, IL-1B inflam inh inactive, D3 antag -59, D3 ag inactive and TDP1 cell CPT inconclusive.
`Cc1cccc(C)c1NC(=O)C1(C)CCC(=O)N1CCc1c[nH]c2ccccc12` (stereo unspecified) gave ClpP mod inactive, TDP1 cell noCPT inactive, IL-1B inflam inh inactive, D3 antag inactive, D3 ag inactive and TDP1 cell CPT inactive.
Screening COC(=O)COc1ccc(/C=N/NS(=O)(=O)c2ccccc2)cc1 returned ClpP mod inactive, TDP1 cell noCPT inactive, IL-1B inflam inh -92, D3 antag inactive, D3 ag inactive and TDP1 cell CPT inactive.
O=C(Nc1nnc(Cc2ccccc2)s1)C1CCN(C(=O)c2cccs2)CC1 was read as ClpP mod inactive, TDP1 cell noCPT inconclusive and TDP1 cell CPT inconclusive.
Screening CN(C)N1C(=O)CC(NNC(=O)c2ccncc2)C1=O (stereo unspecified) returned ClpP mod inactive, TDP1 cell noCPT inactive, IL-1B inflam inh inactive, D3 antag inactive, D3 ag inactive and TDP1 cell CPT inactive.
Screening COc1cccc(Nc2c(Nc3cccc(OC)c3)c(=O)c2=O)c1 returned ClpP mod inactive, TDP1 cell noCPT inactive, IL-1B inflam inh inactive, D3 antag -68, D3 ag inactive and TDP1 cell CPT inactive.
`Cc1sc2nc(CN(C(=O)NCc3ccccc3)C3CCCC3)[nH]c(=O)c2c1C` gave TDP1 cell noCPT inconclusive, IL-1B inflam inh inconclusive, D3 antag inactive, D3 ag inactive and TDP1 cell CPT inconclusive.
O=C(CN1CCCN(Cc2ccc(F)cc2)S1(=O)=O)NCc1ccccc1Cl was read as ClpP mod inactive, TDP1 cell noCPT 16.4µM, D3 ag inactive and TDP1 cell CPT inconclusive.
